83 molecules from PubChem BioAssay AID720648 (The Scripps Research Institute Molecular Screening Center, 2013) can be followed below.

Out of some 370,000 compounds screened, about 3,100 (0.84%) were called active. The full list was thinned out, with actives kept by preference. Values without a mark were called inactive.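 The calls were made as follows: active = inhibition above the mean of compounds lying between control limits plus 3 SD, set per campaign (cut at about 8.5% in these data); inactive = the rest.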

Disintegrin and metalloproteinase domain-containing protein 17 (Homo sapiens), sequence (P78536 215-824 limits assumed): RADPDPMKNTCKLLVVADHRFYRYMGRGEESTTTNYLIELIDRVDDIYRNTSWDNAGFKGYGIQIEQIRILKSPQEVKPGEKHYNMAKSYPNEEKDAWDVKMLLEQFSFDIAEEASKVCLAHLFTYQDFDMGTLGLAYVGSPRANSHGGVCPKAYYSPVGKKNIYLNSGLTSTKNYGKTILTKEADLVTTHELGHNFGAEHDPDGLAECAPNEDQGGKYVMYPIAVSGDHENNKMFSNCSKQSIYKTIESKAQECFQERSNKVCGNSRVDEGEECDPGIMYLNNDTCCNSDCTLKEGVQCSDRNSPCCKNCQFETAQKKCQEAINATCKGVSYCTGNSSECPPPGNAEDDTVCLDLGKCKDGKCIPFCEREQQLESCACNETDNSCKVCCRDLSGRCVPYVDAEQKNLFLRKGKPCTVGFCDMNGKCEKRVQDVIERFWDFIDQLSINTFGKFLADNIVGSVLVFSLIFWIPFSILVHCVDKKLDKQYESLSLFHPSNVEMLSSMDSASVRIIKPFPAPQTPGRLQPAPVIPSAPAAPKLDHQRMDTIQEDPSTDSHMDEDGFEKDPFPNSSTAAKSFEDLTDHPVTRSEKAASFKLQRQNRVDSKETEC

The assay concerns the target Disintegrin and metalloproteinase domain-containing protein 17 (Homo sapiens) (UniProt P78536). In words: ADAM17 inhibitors, primary screen, biochemical, QFRET (AID 720648).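 Also: 0% = DMSO-only wells as the low control.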 The following applies: recombinant ADAM17, EDANS/DABCYL FRET peptide cleavage; at 6.95 µM; stronger effect = higher value.
Broadly, the inhibition is the drop in the measured response relative to a control, in per cent. Turning to `C=CCC[C@H](Cc1ccc(F)cc1)C(=O)OC[C@H](C)NC(=O)[C@H](CC=C)CC(=O)N(CCO)Cc1ccccc1`, the inhibition is 0.15%.
`O=Nc1c(O)cc(O)c2ccccc12`: the inhibition is 10.5% (active).
The same measure for `Cc1cccc(C(=O)Nc2c(-c3ccc(F)cc3)nc3ncccn23)c1`: -94.5%.
Turning to `O=C1[C@H]2[C@@H](c3ccc(F)cc3)N3C(=O)N(c4ccc(C(F)(F)F)cc4)C(=O)[C@@]3(Cc3ccccc3)[C@H]2C(=O)N1C1CCCCC1`, the inhibition is 1.1%.
For the molecule `O=[N+]([O-])c1cc(S(=O)(=O)NCCc2ccccn2)ccc1Cl`, the inhibition is 0.55%.
For the molecule `C[C@@H]1CN([C@H](C)CO)C(=O)c2cc(-c3ccc(F)cc3)cnc2O[C@H]1CN(C)C(=O)c1ccc(F)cc1`, the inhibition is 11.7% (active).
The same measure for `Cc1ccc(CC2(C)C(=O)Nc3ccc(OC(F)(F)F)cc32)cc1` (stereo not drawn): 8.02%; for `CN(C(=O)c1cccc(NC(=O)Cc2ccc([N+](=O)[O-])cc2)c1)C1CCC1`: 3.46%; for `COc1ccc(CN(C)C(=O)CC(c2ccccc2)c2ccccc2)cc1`: 11% (active).
As to `O=C(NC1CCC1)c1ccc(C#Cc2cccc(F)c2)c[n+]1[O-]`, the inhibition is -5.18%.
For `COC(=O)c1c(C)[nH]c(C(=O)NCCc2ccc(S(N)(=O)=O)cc2)c1C`, the inhibition is -14.5%.
For `Cc1cc(C)n2ncc(C(=O)Nc3ccc4c(c3)OCCO4)c2n1` the value was -3.48%.
Take `CCOC(=O)C1CCN(C(=O)C(C)(C)NC(=O)Nc2ccccc2Cl)CC1`: the inhibition was -3.66%.
With `CC(C)(C)NC(=O)C(c1cccnc1)N(C(=O)c1cnco1)c1ccc(C(C)(C)C)cc1` (stereo not drawn), the inhibition was -6.7%.
`C=CCN1C(=O)[C@H](CC(=O)NCCCN2CCCC2=O)[C@@]2(C(=O)OCC)CCCC=C12`: the inhibition was -6.27%.
Regarding `CCC(=O)OCc1c(C(F)(F)F)nn(C)c1Oc1cccc(C(F)(F)F)c1`, the inhibition was -2.77%.
In the case of `Cc1c(C)c2ccc(OCC(=O)N3CCN(c4cccc(Cl)c4)CC3)cc2oc1=O`, the inhibition is -9.1%.
The same measure for `Cc1cc(-c2ccc(C)c(S(=O)(=O)NCCCN(Cc3ccccc3)C(C)C)c2)on1`: -3.83%; for `O=C(OCC(=O)N1CCN(C(=O)c2ccco2)CC1)c1cccc(O)c1`: -3.62%.
For `CC(C)(C)N1C(=O)[C@H]2[C@@H](c3ccc(Br)cc3)N3C(=O)N(c4cccc(Cl)c4)C(=O)[C@@]3(C)[C@H]2C1=O` the value was 10% (active); for `CCOC(=O)C1CCN(C(=O)C(C)(C)NC(=O)Nc2ccc(F)c(F)c2)CC1`, 0.09%.
In the case of `CC(C)N1CCCCC(NC(=O)c2ccc3ccccc3c2)C1=O` (stereo not drawn), the inhibition is -4.85%.
For `C=CCC[C@H](Cc1ccc(F)cc1)C(=O)OC[C@@H](NC(=O)[C@@H](CC=C)CC(=O)N[C@H](CO)Cc1ccccc1)C(C)(C)C` the value was 4.84%.
The same measure for `CN1[C@H](Cc2ccccc2)COc2cccc(N3CCSCC3)c2S1(=O)=O`: -1.43%.
As for `Cc1ccccc1C(=O)Nc1ccccc1Sc1ccccc1`, the inhibition is 10.4% (active).
For `COc1ccc(CN(C(=O)c2cccs2)c2nccs2)cc1OC`, the inhibition is 0.3%.
With `CCOC(=O)c1cccc(NC(=O)CN(C)S(=O)(=O)c2ccc(-c3cocn3)s2)c1`, the inhibition was 9.31% (active).
The same measure for `COc1ccc(-c2cc(-c3nnc(SCc4ccc([N+](=O)[O-])cc4)n3N)[nH]n2)cc1`: -2.61%.
Take `O=C(CSc1nc2c(c(=O)[nH]1)CCCC2)N1CCCCC1`: the inhibition is -1.39%.
For `Cc1cc(C)cc(NC(=S)NCCc2c[nH]c3ccccc23)c1`, the inhibition is 16.1% (active).
`O=C(NCCCc1ccccc1)[C@H](Cc1ccccc1)NC1(C(=O)NCCc2c[nH]c3ccccc23)CCC1`: the inhibition was 3.66%.
`O=C(CCS(=O)(=O)c1ccccc1)Nc1ccc(Cl)c(Cl)c1`: the inhibition is 5.76%.
As to `COC(=O)c1ccccc1Sc1c(/C=N/OCc2ccc(Cl)cc2)c(C(F)(F)F)nn1C`, the inhibition is -4.94%.
With `O=C(c1c[nH]c2ccccc12)N1CCC(Oc2cccnc2)CC1`, the inhibition is 1.77%.
The same measure for `O=C(CSc1nnc(-c2cccc(Cl)c2)n1Cc1ccco1)Nc1ccc(OCc2ccccc2)cc1`: 4%; for `CCCCNC(=O)C[C@H]1C[C@@]2(C(=O)OC)C(=C[C@H](COCc3ccccc3)O[C@@H]2C)N(Cc2ccc(Cl)cc2Cl)C1=O`: 1.2%; for `CC(C)CNc1cccc2c1S(=O)(=O)N(Cc1cn(Cc3ccc(Cl)cc3)nn1)Cc1ccccc1O2`: -4.11%.
Consider `Cc1ccccc1C(=O)O`, for which the inhibition is -1.22%.
Consider `CCOc1c(Br)cc(/C=C2\C(=O)N(CCC#N)N=C2C)cc1OC`, for which the inhibition is 8.65% (active).
The same measure for `O=S1(=O)c2c(cccc2N2CCSCC2)Oc2ccccc2CN1Cc1cn(Cc2ccc(F)cc2)nn1`: -0.02%; for `O=C(COc1ccccc1)Nc1nonc1NC(=O)COc1ccccc1`: -4.34%.
With `COc1ccccc1N(C(=O)Cn1nnc2ccccc21)C(C(=O)NCc1ccco1)c1ccc(C)o1` (stereo not drawn), the inhibition is -3.12%.
The same measure for `CS(=O)(=O)Nc1cccc(C2=NN(S(=O)(=O)c3ccccc3)C(c3cccs3)C2)c1` (stereo not drawn): 8.71% (active); for `COc1ccc(-n2c(SCC(=O)NC3CCCC3)nnc2-c2ccncc2)cc1`: -3.54%; for `CC(=O)c1ccc(Cc2ncc(C(F)(F)F)cc2Cl)s1`: -2.56%.
For `Cc1cc(NS(=O)(=O)c2ccc(NC(=O)CSc3nnc(-c4ccc(C(C)(C)C)cc4)n3Cc3ccco3)cc2)nc(C)n1` the value was 0.8%.
The same measure for `O=C(CSc1nnc(-c2ccccc2)n1Cc1ccco1)Nc1ccccc1-c1ccccc1`: 3.73%; for `O=C(O)CCC(=O)N(Cc1ccco1)c1nc(-c2ccccc2)cs1`: -2.47%.
For the molecule `COC(C(=O)Nc1ccc(S(=O)(=O)Nc2ccc(C)c(C)c2)cc1)c1ccccc1` (stereo not drawn), the inhibition was 9.01% (active).
For `COc1ccc(C(CNC(=O)c2ccc(S(=O)(=O)Nc3ccccc3C)cc2)N2CCOCC2)cc1` (stereo not drawn) the value was -1.54%.
The same measure for `O=C(OC12CCCN(C1)/C(=C/c1cccnc1)C2)C1CCCC1` (stereo not drawn): 1.56%; for `COc1ccc(-n2c(SCC(=O)Nc3ccc4cn[nH]c4c3)nnc2-c2cccnc2)cc1`: 2.47%; for `CCN(C(=O)[C@@H](C1CC1)[C@@H](O)c1ccc2ccccc2c1)c1ccccc1`: -1.62%.
For `CCn1c(Cc2cccs2)nnc1SCC(=O)c1ccc(C)cc1` the value was 9.16% (active); for `COc1cccc(NC(=O)CCNS(=O)(=O)c2ccc3c(c2)oc(=O)n3C)c1`, -2.66%; for `O=C(NCC1COc2ccccc2O1)c1ccc(NC(=O)c2cc(F)ccc2F)cc1` (stereo not drawn), 2.47%.
`COc1ccc(CC(N)c2csc(NC(=O)Nc3ccc(C(C)C)cc3)n2)cc1` (stereo not drawn): the inhibition was 2.77%.
On to `CN(C(=O)c1cccc(NC(=O)Cc2cccc(NC(=O)C3CCCN(C(=O)C4CC4)C3)c2)c1)C1CCC1` (stereo not drawn), for which the inhibition was -2.72%.
With `CCCCNC(=O)C[C@H]1C(=O)N(Cc2ccc(OC)cc2)C2=CCCC[C@@]21C(=O)OCC`, the inhibition is -4.97%.
`CC1(C(=O)NCc2ccc3c(c2)OCO3)CCN1CCc1ccccc1` (stereo not drawn): the inhibition was 4.37%.
For `CC(C)Oc1cc(F)ccc1-c1cc(C(=O)Nc2cccc(Cl)c2)[nH]n1` the value was 12.5% (active); for `O=C(CSc1nc2ccccc2n1Cc1ccccc1)NNC(=S)Nc1ccccc1`, 5.43%; for `COc1ccc(CCNc2cc(N3CCN(C(=O)c4ccccc4OC)CC3)ccc2[N+](=O)[O-])cc1OC`, -5.46%.
As to `C[C@H](CO)N1C[C@H](C)[C@@H](CN(C)C(=O)C2CCCCC2)OCc2cnnn2CCCC1=O`, the inhibition was 3%.
In the case of `O=C(NCc1cccs1)C1CCN(S(=O)(=O)c2ccccc2[N+](=O)[O-])CC1`, the inhibition was 1.09%.
Regarding `Cc1onc(C(=O)NN)c1-c1csc(COc2ccccc2)n1`, the inhibition was 9% (active).
The same measure for `O=C(CSc1nnc(Nc2ccccc2F)s1)NC1CCCC1`: -2.83%; for `CS(=O)(=O)Nc1cccc(C2=NN(C(=O)c3cccc(F)c3)C(c3cccs3)C2)c1` (stereo not drawn): 1.09%; for `O=C(NCCc1c[nH]c2ccccc12)OCc1cn(-c2c(F)cccc2F)nn1`: -1.78%.
The same measure for `C=CCN1C(=O)[C@@H](CC(=O)NCCCOCCCC)[C@]2(C(=O)OCC)CCCCC/C=C/12`: -0.06%; for `O=C(C1=C[C@H](c2ccc(C(F)(F)F)cc2)C[C@H](OCc2ccc(CO)cc2)O1)N1CCN(Cc2ccccc2)CC1`: 5.72%.
As for `Cc1cc(C)cc(NS(=O)(=O)c2ccc(Oc3ncc(C(F)(F)F)cc3Cl)cc2)c1`, the inhibition was 10.8% (active).
For the molecule `CC(C)(C)c1ccc(C(=O)Nc2cc(Cl)c(Br)cc2C(=O)O)cc1`, the inhibition was 8.45%.
Turning to `C[C@@]12C(=O)N(c3cccc(Br)c3)C(=O)N1[C@H](c1ccc(Cl)cc1)[C@@H]1C(=O)N(C3CCCCC3)C(=O)[C@@H]12`, the inhibition was 13.3% (active).
As to `CCCn1nc(C(=O)NNC(=O)CCOc2ccccc2OCC)c2ccccc2c1=O`, the inhibition is -0.01%.
`COC(=O)[C@@]12CCCCC=C1N(CCc1ccc(Cl)cc1)C(=O)[C@H]2CC(=O)NCc1ccc(OC)c(OC)c1`: the inhibition was -0.2%.
For `CN1C(=O)c2cc(NS(C)(=O)=O)ccc2OC[C@@H]2O[C@@H](CC(=O)NCc3ccc(-c4ccccc4)cc3)CC[C@H]21`, the inhibition is -3.9%.
The same measure for `COc1cccc(/C=C2\CC3(OC(C)=O)CCCN2C3)c1` (stereo not drawn): 3.86%.
As to `C=CCOC/C=C/C#CCN(CC=C)Cc1ccc(OC)cc1OC`, the inhibition was -0.84%.
Take `COc1ccc(CN2C(=O)N3Cc4cc(OC)ccc4C3CS2(=O)=O)cc1` (stereo not drawn): the inhibition was -0.79%.
Regarding `CCOC(=O)[C@]12CCCC=C1N(Cc1ccc(OC)cc1)C(=O)[C@@H]2CC(=O)NCc1cccs1`, the inhibition is -2.4%.
The same measure for `COc1cc(NC(=O)c2cc(-c3ccc(F)cc3OC(C)C)n[nH]2)cc(OC)c1OC`: 3.11%.
`Cc1nnc(SCC(=O)NC2CCCC2)s1`: the inhibition was -4.16%.
